The source of these data is PubChem BioAssay (EPA / NIEHS).

Activity calls are given as the source filed them. How the source made its calls: active means hit-call score of the fitted dose curve at least 0.9, where 1 is the maximum; inconclusive means response in the unintended direction; inactive means score below 0.9.

Sequence of human Dual Specificity Protein Phosphatase 3 (DUSP3), DUSP3 (gene 1845) (P51452 whole entry, looked up): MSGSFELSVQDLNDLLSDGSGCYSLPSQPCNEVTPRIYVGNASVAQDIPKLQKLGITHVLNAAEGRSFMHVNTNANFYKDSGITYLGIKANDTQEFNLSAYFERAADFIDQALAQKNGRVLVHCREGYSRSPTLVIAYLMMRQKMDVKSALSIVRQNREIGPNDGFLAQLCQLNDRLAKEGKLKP

The target of the test is human Dual Specificity Protein Phosphatase 3 (DUSP3), DUSP3 (gene 1845) (UniProt P51452). Briefly: NVS_ENZ_hDUSP3: NovaScreen (NVS) Enzymatic Assay for human Dual Specificity Protein Phosphatase 3 (DUSP3) (AID 2283152). The protocol:
NVS_ENZ_hDUSP3 is a biochemical, single-readout assay that uses extracted gene-proteins in a cell-free assay. Measurements were taken 0 hour after chemical dosing in a 96-well plate.NVS_ENZ_hDUSP3 is one of one assay component(s) measured or calculated from the NVS_ENZ_hDUSP3 assay. It is designed to make measurements of enzyme activity, a form of enzyme reporter, as detected with fluorescence intensity signals by Fluorescence technology.Data from the assay component NVS_ENZ_hDUSP3 was analyzed into 1 assay endpoint. This assay endpoint, NVS_ENZ_hDUSP3, was analyzed in the positive analysis fitting direction relative to DMSO as the negative control and baseline of activity. Using a type of enzyme reporter, loss-of-signal activity can be used to understand changes in the enzymatic activity as they relate to the gene DUSP3. Furthermore, this assay endpoint can be referred to as a primary readout, because this assay has produced multiple assay endpoints where this one serves a enzymatic activity function. To generalize the intended target to other relatable targets, this assay endpoint is annotated to the phosphatase intended target family, where the subfamily is dual-specific phosphatase.
Binding assays used specific radioligands (tritiated, iodinated) with non-radioactive competitive displacement ligands in agonist or antagonist protocols (as indicated) and various reference compounds and inhibitors to titrate specific binding to receptors and transporters. Most enzyme assays (CYPs, kinases, phosphatases, proteases, HDACs) used recombinant protein and specific substrates (fluorescence mostly, some colorimetric and radioactive) and inhibitors, followed by a biochemical separation of substrate and product. All assays for the biochemical HTS were initially run in duplicate at a single concentration (10 uM for CYP450 assays and 25 uM for all others). […] Each assay was run with positive and negative controls, and concurrent controls on every plate. The follow-up (secondary) screen tested active chemical-pairs in concentration series, as well as a few additional assays not tested in the primary screen, some selected negative inactives, and several cases re-run in the concentration series for confirmatory purposes.
On to `O=C1CCC(C2CCCCC2)CC1`, for which the AC50 was 22.2 µM (active).
As for `Cc1ccc2oc(CN(Cc3ccccc3)C(=O)Nc3c(F)cc(F)cc3F)c(-c3ccc(Cl)cc3)c2c1`, the AC50 is 9.32 µM (active).
Turning to `CCN(Cc1cccnc1)C(=O)c1cccc(Cl)c1[C@]1(C)C(=O)N(Cc2ccc(OC)cc2OC)c2ccc(Cl)cc21`, the half-maximal activity concentration (AC50) is 14.1 µM (active).
Same read-out and setting: as for `CCN(Cc1cccc(S(=O)(=O)O)c1)c1ccc(C(=C2C=CC(=[N+](CC)Cc3cccc(S(=O)(=O)O)c3)C=C2)c2ccccc2S(=O)(=O)[O-])cc1`, the figure is 12.5 µM (active).
Regarding `Cc1c2ccccc2c(C)c2c1ccc1ccccc12`, the call was inactive.
As for `OC12N=C(c3ccccc3)SC1Cc1cc(Cl)ccc12` (centres undefined), the AC50 is 4.92 µM (active).
Still for that read-out and setting: with `Cc1cc(F)ccc1-c1cc(N2CC[C@@H](O)[C@H]2CO)ncc1N(C)C(=O)C(C)(C)c1cc(C(F)(F)F)cc(C(F)(F)F)c1` the figure was 12.3 µM (active); with `O=C1c2ccccc2C(=O)N1CCc1noc(-c2ccc(CN3CCCCCC3)s2)n1`, 19.9 µM (active).
For `CCCCCCCCOc1ccc(C(=O)c2ccccc2)c(O)c1`, the molecule was classed as inactive.
Same read-out and setting: as for `CCCCCCCCOC(=O)c1cc(O)c(O)c(O)c1`, the entry is “inactive”.
For `COc1ccc2cc(S(=O)(=O)N[C@H](CC(=O)N[C@H](Cc3ccc(CN4[C@H](C)CCC[C@@H]4C)cc3)C(=O)N(C)C(C)C)c3ccc4c(c3)OCO4)ccc2c1`, the AC50 was 3.86 µM (active).
With `O=C(Nc1ccc(Cl)cc1)Nc1ccc(Cl)c(Cl)c1`, the result was inactive.
For `CN1C(=O)N(c2ccccc2Br)Cc2cnc(Nc3ccc4c(c3)OCC(CO)O4)nc21` (centres undefined), the AC50 is 8 µM (active).
Same read-out and setting: as for `CO[C@H]1/C=C/O[C@@]2(C)Oc3c(C)c(O)c4c(O)c(c(/C=N/N5CCN(C)CC5)c(O)c4c3C2=O)NC(=O)/C(C)=C\C=C\[C@H](C)[C@H](O)[C@@H](C)[C@@H](O)[C@@H](C)[C@H](OC(C)=O)[C@@H]1C`, the figure is 7.6 µM (active).

In general, AC50 refers to the concentration giving half of the maximal activity seen.
